Measurements: ChEMBL document CHEMBL3988442, “University of Dundee, Small-Polar-MMV Screening Library” (2021)

Each compound was assayed against AMP-activated protein kinase, AMPK (Homo sapiens) (UniProt P54646+O43741+P54619+Q9UGJ0+Q9Y478+Q13131+Q9UGI9) (assay: AMP-dependent Kinase enzyme assay. An in vitro enzyme assay that detects ADP turnover that is directly proportional to AMPK activity. This uses naive AMPK that is activated during the assay with MK-8722). Conditions: 30 µM.
Format: functional
Parameters: scale not given: direction of the effect not stated beside the values

Compound	Percent Effect
CC(C(=O)NCc1ccc2c(c1)OCCO2)n1cncn1 (stereo not given)	-8.38%
COC(=O)c1ccc(N2CCN(C(=O)CCCc3cn[nH]c3)CC2)cc1	6%
FC(F)(F)c1csc(N2CCN(Cc3ccccn3)CC2)n1	7.24%
CC(C)Cc1cc(C(=O)N2CCC(Cc3cnn(C)c3)C2)cc(O)n1 (stereo not given)	-2.83%
CCC(C)Oc1ccc(CNCCNC(C)=O)cc1Cl (stereo not given)	-6.19%
O=C(CC1CCCC1)NCCS(=O)(=O)N1CCN(c2ccccc2)CC1	-7.22%
COc1ccc(CN(C)[C@@H]2COC[C@H]2c2ccc(F)cc2)c(OC)c1	10.5%
CO[C@H]1C[C@@H](O)C12CCN(C(=O)NCc1ccco1)CC2	-2.57%
Cc1ncsc1C(=O)NCCN1CCCCCC1=O	-13.5%
CC(C)N(C)S(=O)(=O)c1ccc2c(c1)CCN(C(=O)c1cscn1)C2	-3.43%
Cc1[nH]c2c(F)cccc2c1CC(=O)NC1CCCCNC1=O (stereo not given)	10.4%
CN1C[C@@H]2CC[C@H](C1)N(Cc1ccccc1OCCN1CCOCC1)C2	-106%
CC(CCc1ncnn1Cc1cccc(Cl)c1)N1CCCC1 (stereo not given)	7.16%
CC(O)c1cnn(-c2ccccc2)c1 (stereo not given)	12.6%
CC(NC(=O)C1CC1)C(=O)N(C)Cc1ccsc1 (stereo not given)	-1.9%
Cc1cc(C)n(CC(C)NC(=O)C2(c3ccccc3F)CC2)n1 (stereo not given)	-3.82%
CC(C)(C)NC(=O)CNc1ccc(Br)cn1	7.07%
COc1ccc(C)nc1NC(=O)CCc1c(C)nn(C)c1C	-7.06%
COCCC(=O)NCCc1nc2cc(-c3ccc(OC)cc3)ncn2n1	20%
Cc1cc(C(=O)N(C)C2CCS(=O)(=O)C2)c2ccc(F)cc2n1 (stereo not given)	-7.82%

Compound	Percent Effect
O=C(NC1CCN(Cc2ccc(F)cc2)CC1)c1ccc2c(c1)CCC2	-2.43%
O=C(C1CCCCN1Cc1nccn1CC(F)(F)F)N1CCCC1 (stereo not given)	-9.13%
Cc1cc(-c2cc3nc(C)c(C)c(NCC4COCCO4)n3n2)no1 (stereo not given)	17.6%
CN1CCC(NC(=O)c2cc(F)cc(Cl)c2O)C1=O (stereo not given)	11.4%
Cc1nc(O)cc(C2(C)CCCNC2)n1 (stereo not given)	19.4%
CC1(C(N)=O)CN(S(=O)(=O)c2cccc(F)c2)CCO1 (stereo not given)	3.77%
Cc1ccc(C)c(CC(=O)NC2CCC(N3C(=O)CCC3=O)CC2)c1 (stereo not given)	-3.29%
Cn1ncc2c1CCCC2NCc1cccnc1 (stereo not given)	5.94%
COc1ccc(CN(C)C(=O)CN2CC(n3cccn3)C2)cc1F	-4.28%
Cc1nsc(C(=O)NCCCc2ccccc2)n1	1.51%
Cc1cc(-c2cnc(N3CCC(C(N)=O)CC3)nc2C(C)C)on1	21.5%
O=C1CCC(C(=O)N2CCC(Cn3cc(C4CCCC4)nn3)CC2)=NN1	-8.82%
COc1nsc2nc(C3CCCN3C(C)=O)ccc12 (stereo not given)	7.38%
CCn1ncc(CN2CCC(c3ncc(Cl)cc3S(C)(=O)=O)CC2)c1C	6.21%
CCOc1ccc(NC(=O)NCCS(=O)(=O)CC)cc1C	-0.616%
C[C@H](N)C(=O)N1CCC(c2[nH]ncc2-c2ccccc2)CC1	-8.96%
CCS(=O)(=O)N1CCCN(CCCOC)CC1	19%
O=C(c1ccncc1)N1CCC(Oc2cccc(C(F)(F)F)c2)CC1	-1.49%
Cc1c(NC(=O)c2ncn[nH]2)cccc1C(=O)NC(C)(C)C	5.84%
c1cn(-c2nccnc2C2CCCN(C3CCOCC3)C2)cn1 (stereo not given)	10.1%
